In general, AC50 refers to the midpoint of the concentration-response curve, whichever way the signal moves.

Activity calls are given as the source filed them. How the source made its calls: active means hit-call score of the fitted dose curve at least 0.9, where 1 is the maximum; inactive means score below 0.9.

Read-out in the assay: Vascular cell adhesion molecule 1 (VCAM1), VCAM1 (gene 7412)
In words: BSK_LPS_VCAM1: BioMAP Diversity Plus: LPS Assay for Vascular cell adhesion molecule 1 (VCAM1) Biomarker Activity (AID 2283086). The conditions noted are these: primary human HUVEC with PBMC; actives raise or lower the signal. On the procedure: BSK_LPS is a cell-based, multiplexed-readout assay that uses umbilical vein endothelium and peripheral blood mononuclear cells, a human vascular primary cell co-culture, with measurements taken at 24 hours after chemical dosing in a 96-well plate.BSK_LPS_VCAM1 is an assay component measured in the BSK_LPS assay. It measures VCAM-1 antibody related to regulation of gene expression using ELISA technology.Data from the assay component BSK_LPS_VCAM1 was analyzed into 1 assay endpoint. This assay endpoint, BSK_LPS_VCAM1, was analyzed with bidirectional fitting relative to DMSO as the negative control and baseline of activity. Using a type of binding reporter, gain or loss-of-signal activity can be used to understand changes in the signaling as they relate to the gene VCAM1. Furthermore, this assay endpoint can be referred to as a primary readout, because this assay has produced multiple assay endpoints where this one serves a signaling function. To generalize the intended target to other relatable targets, this assay endpoint is annotated to the cell adhesion molecules intended target family, where the subfamily is Immunoglobulin CAM.
The levels of cell surface (or secreted, indicated by the prefix "s") biomarker endpoints were measured by ELISA. Overt cytotoxicity to cells in confluent adherent cultures (all systems other than the BT system) was assessed by measuring total protein levels using sulforhodamine B (SRB) staining in parallel cultures at the time of biomarker measurements, indicated as SRB endpoints. For proliferation assays for adherent cell types, individual cell types are cultured at sub-confluence and relative cell numbers quantified by SRB staining at time points optimized for each system (48 h: 3C and CASM3C systems; 72 h: BT and HDF3CGF systems; 96 h: SAg system). SRB was performed by staining cells with 0.1% SRB after fixation with 10% TCA and reading wells at 560 nm.Viability and proliferation of PBMC (T cells) was quantified by Alamar Blue reduction for the SAg and BT systems. For PBMC viability (referred to as PBMC Cytotoxicity within the assay endpoint names), cells were plated (75,000/well in a 96-well plate) and then chemical samples added for 1 h before addition of activators, SEB and TSST-1 (20 ng/mL final concentration each). Cells were incubated for 90 h. Then, Alamar Blue (20 uL/well) (Invitrogen, Cat DAL1100) was added for 6 h, and the plates were read with a fluorescence microplate reader at 546/580 nm (excitation/emission). For PBMC proliferation, cells were plated and activated as above but incubated for only 16 h prior to addition of Alamar Blue. Plates were read after 6 h.
Consider `O=P(OCC(Br)CBr)(OCC(Br)CBr)OCC(Br)CBr` (stereo not given), for which the result was inactive.
Consider `CCOP(=S)(OCC)SCn1nnc2ccccc2c1=O`, for which the outcome was inactive.
As for `C=CC(=O)OCC(CC)(COC(=O)C=C)COC(=O)C=C`, the AC50 is 2.79 µM (active).
For the molecule `CCOP(=S)(NC(C)C)Oc1ccccc1C(=O)OC(C)C` (stereo not given), the result was inactive.
Take `O=C(O)C(F)(F)OC(F)(F)C(F)(F)OC(F)(F)C(=O)O`: the result was inactive.
On the same count and under the same terms, for `Nc1ccc([N+](=O)[O-])cc1Cl` the value was “inactive”; for `CC(Cl)(Cl)C(=O)O`, “inactive”.
On to `ClC(Cl)(Cl)c1ccccc1`, for which the outcome was inactive.
For `CCNc1nc(Cl)nc(NC(C)(C)C)n1`, the outcome was inactive.
As to `COP(=O)(CCC(=O)NCO)OC`, the outcome was inactive.
As for `[N-]=[N+]=[N-]`, the outcome was inactive.
On the same count and under the same terms, for `CCCCc1ccccc1` the value was “inactive”; for `c1cc2c3c(cccc3c1)CC2`, “inactive”; for `CC(Cl)CN(C)C` (stereo not given), “inactive”.
Consider `CCOP(=S)(OCC)SCSCC`, for which the result was inactive.
With `O=S(=O)(F)C(F)(F)C(F)(F)C(F)(F)C(F)(F)C(F)(F)C(F)(F)C(F)(F)C(F)(F)F`, the outcome was inactive.
On to `O=[N+]([O-])c1ccc(Cl)c(Cl)c1`, for which the result was inactive.
For the molecule `CC(C)Nc1ccc(Nc2ccccc2)cc1`, the AC50 was 10.2 µM (active).
Turning to `O=P(Oc1ccccc1)(Oc1ccccc1)Oc1ccccc1`, the AC50 is 20 µM (active).
Regarding `O=C(O)C(F)(F)C(F)(F)C(=O)O`, the outcome was inactive.
The same measure, in the same setting: under `Cc1ccc([N+](=O)[O-])cc1C` stands “inactive”.
With `FC(F)(F)C(F)(C(F)(F)F)C(F)(F)C(F)(F)CC1CO1` (stereo not given), the outcome was inactive.
Turning to `CC(C)(C)c1ccc(O)cc1`, the result was inactive.
For the molecule `CSC(C)(C)C=NO`, the result was inactive.
Same read-out and setting: for `O=C(O)C1C(C(=O)O)C2(Cl)C(Cl)=C(Cl)C1(Cl)C2(Cl)Cl` (stereo not given) the value was “inactive”; for `NC(=O)C(F)(F)C(F)(F)F`, “inactive”.
Regarding `O=C(O)C(F)(OC(F)(F)C(F)(F)C(F)(F)F)C(F)(F)F` (stereo not given), the result was inactive.
Regarding `CCCCCCCc1ccc(O)cc1`, the AC50 is 36.2 µM (active).
On to `Cc1ccc2c(c1N)C(=O)c1ccccc1C2=O`, for which the result was inactive.
As for `N#Cc1cc([N+](=O)[O-])ccc1N`, the outcome was inactive.
As to `COP(N)(=S)OC`, the outcome was inactive.
Turning to `Cc1ccc(N)cc1N`, the result was inactive.
As to `CC(Cc1ccc(OCC(=O)O)cc1)NCC(O)c1csc(C(F)(F)F)n1` (stereo not given), the outcome was inactive.
`CN(C)C(=O)Cl`: the outcome was inactive.
In the case of `CCCN(CCC)c1c([N+](=O)[O-])cc(C(C)C)cc1[N+](=O)[O-]`, the half-maximal activity concentration (AC50) was 26.1 µM (active).
As to `CCOc1ccc(C(C)(C)COCc2cccc(Oc3ccccc3)c2)cc1`, the result was inactive.
On to `CCOP(=S)(Oc1ccc([N+](=O)[O-])cc1)c1ccccc1` (stereo not given), for which the outcome was inactive.
Consider `CCOP(=S)(S)OCC`, for which the outcome was inactive.
For the molecule `O=C(O)C(F)(F)OC(F)(F)C(F)(F)OC(F)(F)F`, the outcome was inactive.
`O=C(O)C(Cl)Cl`: the outcome was inactive.

These data come from PubChem BioAssay (EPA / NIEHS).
